From PubChem BioAssay (NCATS)
Inconclusive results are not listed. A number with no mark means an inactive call. The source made the active and inactive calls. The call rests on the fitted dose curve; in most records, active means well fitted curve in the direction sought with a large enough effect; inconclusive means small, poorly fitted or top-dose-only effect, or another doubt; inactive means no such curve, though single readings can be large; an effect the other way counts as inactive or inconclusive.

tested on: not listed separately; test: Quantitative high throughput screen for delayed death inhibitors of the malarial parasite plastid, 96 hour incubation (AID 488745); conditions: Plasmodium falciparum growth; series mostly up to 28.7 µM; activity change, negative = inhibition: at the top concentration; further: nearly all actives have a fitted effect of over 70% in size; further: potency means the concentration at half of the fitted maximal effect; on activity change, negative = inhibition: on the % scale 0 is the no-effect control and ±100 the full control effect
In short: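 Decreased firefly luciferase luminescence indicates inhibited growth of reporter-integrated P. falciparum after two generations (96 h, 37 C, 5% CO2). Infected erythrocytes at 0.1% parasitemia, 2% hematocrit, in Albumax-supplemented RPMI 1640.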

Structure (SMILES)	activity change, negative = inhibition [%]	Potency
COc1ccc2c(c1)[C@@]13CCCC[C@H]1[C@@H](C2)NCC3	7.46	–
CN1C2CCC1CC(OC(c1ccccc1)c1ccc(Cl)cc1)C2 (stereo not drawn)	–	0.147 µM (active)
COc1ccc(CNC(=O)/C=C/c2ccc3[nH]cc(CCN(C)C)c3c2)cc1	–	11.7 µM (active)
CO[C@H]1CC=C2CCN3CCC4=C(CC(=O)OC4)[C@]23C1	-5.38	–
CCCCCCCCCCCCCC(=O)O[C@@H]1[C@@H](C)[C@@]2(O)[C@@H](C=C(CO)C[C@@]3(O)C(=O)C(C)=C[C@@H]23)C2C(C)(C)[C@@]21OC(C)=O (stereo partly drawn)	–	11.7 µM (active)
Oc1ccc2c3c1O[C@H]1c4oc5ccccc5c4C[C@@]4(O)C(C2)N(CC2CC2)CCC314 (stereo partly drawn)	–	7.38 µM (active)
COC(=O)N1CCN(C(=O)Cc2ccc(Cl)c(Cl)c2)C(CN2CCCC2)C1 (stereo not drawn)	-37	–
C[N+]1(C)CCOC(O)(c2ccc(-c3ccc(C4(O)C[N+](C)(C)CCO4)cc3)cc2)C1 (stereo not drawn)	21	–

tested on: not listed separately; test: Quantitative high throughput screen for delayed death inhibitors of the malarial parasite plastid, 48 hour incubation (AID 488752); conditions: Plasmodium falciparum growth; series mostly up to 28.7 µM; activity change, negative = inhibition: at the top concentration; further: nearly all actives have a fitted effect of over 65% in size; further: potency means the concentration at half of the fitted maximal effect; on activity change, negative = inhibition: on the % scale 0 is the no-effect control and ±100 the full control effect
In short: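 One-generation (48 h) growth assay: a decrease in luciferase signal from an integrated reporter in P. falciparum-infected red cells (0.1% parasitemia, 2% hematocrit) after compound exposure at 37 C indicates parasite inhibition.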

Structure (SMILES)	activity change, negative = inhibition [%]	Potency
CC(N)Cc1c[nH]c2ccc(O)cc12 (stereo not drawn)	3.99	–
c1ccc2cc(CC3=NCCN3)ccc2c1	13.8	–
CC(C)NP(=O)(NC(C)C)OP(=O)(NC(C)C)NC(C)C	14.2	–
N#CC(C#N)=Cc1cc(O)c(O)c(O)c1	-26.5	–
CN1C2CCC1CC(OC(c1ccccc1)c1ccc(Cl)cc1)C2 (stereo not drawn)	–	6.57 µM (active)
CN1CC[C@@]2(C)c3cc(O)ccc3N(C)C12 (stereo partly drawn)	–	14.7 µM (active)
CN1CCC(c2c[nH]c3ccc(O)cc23)CC1	-15.9	–
COc1ccc2c(c1)C13CCCCC1C(C2)N(C)CC3 (stereo not drawn)	-12.3	–
C[C@]12Cc3cn4c(nc3C=C1CCC1C2CC[C@@]2(C)[C@H]1CC[C@@]2(O)C#N)nc1ccccc14 (stereo partly drawn)	–	3.7 µM (active)
CCCn1c(=O)c2[nH]c(C3CCCC3)nc2n(CCCOC(=O)c2ccc(S(=O)(=O)F)cc2)c1=O	-1.63	–
CNC(=O)OCC[N+](C)(C)C	-2.64	–
NC(N)=Nc1ccc2[nH]c3c(c2c1)C[C@@]1(O)[C@H]2Cc4ccc(O)c5c4[C@@]1(CCN2CC1CC1)[C@H]3O5	13.8	–
Nc1ccc(CCN2CCN(c3cccc(C(F)(F)F)c3)CC2)cc1	-19.5	–
Cc1[nH]c2ccc(O)cc2c1CCN	6.07	–
CC(=O)c1c(O)c(C)c(O)c(Cc2c(O)c3c(c(C(=O)/C=C/c4ccccc4)c2O)OC(C)(C)C=C3)c1O	–	14.7 µM (active)
C[C@@H]1O[C@H](C[N+](C)(C)C)CS1	-27.1	–
CC(N)Cc1c[nH]c2ccc(OCc3cccs3)cc12 (stereo not drawn)	-27.4	–
NC(C(=O)O)c1cc(=O)[nH]o1 (stereo not drawn)	-1.25	–
CN(N=O)c1cc(O)ccc1O	-15.9	–

biological target: Thioredoxin reductase 1, cytoplasmic (Rattus norvegicus) (UniProt O89049); test: qHTS Assay for Substrates of Mammalian Selenoprotein Thioredoxin Reductase 1 (TrxR1) (AID 488772); conditions: purified TrxR1, NADPH consumption substrate assay; series mostly up to 57.1 µM; activity change, negative = NADPH consumption: at the top concentration;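 further: 0% is about no effect; a drop in NADPH fluorescence below the no-compound background marks a TrxR1 substrate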
Sequence (O89049 whole entry, looked up): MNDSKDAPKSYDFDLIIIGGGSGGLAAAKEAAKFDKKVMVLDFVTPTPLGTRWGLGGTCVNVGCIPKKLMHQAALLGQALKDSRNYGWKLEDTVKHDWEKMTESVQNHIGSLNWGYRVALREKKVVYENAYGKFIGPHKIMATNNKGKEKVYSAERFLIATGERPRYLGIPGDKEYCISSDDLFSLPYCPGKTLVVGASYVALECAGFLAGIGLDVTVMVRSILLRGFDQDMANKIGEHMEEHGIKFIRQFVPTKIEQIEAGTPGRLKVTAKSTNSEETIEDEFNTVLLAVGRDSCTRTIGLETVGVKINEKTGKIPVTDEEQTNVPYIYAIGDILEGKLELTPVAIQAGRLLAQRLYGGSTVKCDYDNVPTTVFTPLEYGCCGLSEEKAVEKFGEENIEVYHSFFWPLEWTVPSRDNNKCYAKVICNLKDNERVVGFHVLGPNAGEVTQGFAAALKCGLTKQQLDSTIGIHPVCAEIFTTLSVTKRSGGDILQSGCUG
In short: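 In this dual-purpose format, potential substrates are identified from the first fluorescence read after selenite addition, not from the 8-minute delta. Rat enzyme is preincubated with NADPH and then with compound at ~22 deg C.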

Structure (SMILES)	activity change, negative = NADPH consumption [%]
CCCC[N+]1(C)C2CC(OC(=O)[C@H](CO)c3ccccc3)CC1C1OC12 (stereo partly drawn)	-5.53
CC(N)Cc1c[nH]c2ccc(O)cc12 (stereo not drawn)	-7.02
COc1ccc2c(c1)[C@@]13CCCC[C@H]1[C@@H](C2)NCC3	-0.624
O=c1c2ccccc2[se]n1-c1ccccc1	-14.2
c1ccc2cc(CC3=NCCN3)ccc2c1	-12.8
Ic1ccccc1CNC1C2CCN(CC2)C1C(c1ccccc1)c1ccccc1 (stereo not drawn)	-11.4
OCc1cnc[nH]1	-7.38
CC(C)NP(=O)(NC(C)C)OP(=O)(NC(C)C)NC(C)C	-2.47
C=CCN(C1=NCCN1)c1c(Cl)cccc1Cl	-13.2
C[N+]1(C)CCc2cc3c(cc2[C@H]1[C@@H]1OC(=O)c2c1ccc1c2OCO1)OCO3	-11.8
COc1ccc2c(c1)/C(=C/c1cnc[nH]1)C(=O)N2	-10.7
COc1ccc(CNC(=O)/C=C/c2ccc3[nH]cc(CCN(C)C)c3c2)cc1	-7.72
CO[C@H]1CC=C2CCN3CCC4=C(CC(=O)OC4)[C@]23C1	1.33
CCCCCCCCCCCCCC(=O)O[C@@H]1[C@@H](C)[C@@]2(O)[C@@H](C=C(CO)C[C@@]3(O)C(=O)C(C)=C[C@@H]23)C2C(C)(C)[C@@]21OC(C)=O (stereo partly drawn)	-15.2
Oc1ccc2c3c1O[C@H]1c4[nH]c5ccccc5c4C[C@@]4(O)C(C2)N(CC2CC2)CCC314 (stereo partly drawn)	-4.46
CN1CC[C@@]2(C)c3cc(O)ccc3N(C)C12 (stereo partly drawn)	3.04
C[N+](C)(C)CC#CCOC(=O)Nc1cccc(Cl)c1	-14.1
Oc1ccc2c3c1O[C@H]1c4oc5ccccc5c4C[C@@]4(O)C(C2)N(CC2CC2)CCC314 (stereo partly drawn)	-8.09

Structure (SMILES)	activity change, negative = NADPH consumption [%]
CN1CCC(c2c[nH]c3ccc(O)cc23)CC1	-5.81
COC(=O)N1CCN(C(=O)Cc2ccc(Cl)c(Cl)c2)C(CN2CCCC2)C1 (stereo not drawn)	-3.02
COc1ccc2c(c1)C13CCCCC1C(C2)N(C)CC3 (stereo not drawn)	-3.75
C[C@]12Cc3cn4c(nc3C=C1CCC1C2CC[C@@]2(C)[C@H]1CC[C@@]2(O)C#N)nc1ccccc14 (stereo partly drawn)	-2.73
CCCn1c(=O)c2[nH]c(C3CCCC3)nc2n(CCCOC(=O)c2ccc(S(=O)(=O)F)cc2)c1=O	-8.76
Cc1cc([C@@H]2CCCN2C)on1	-5.03
N=C(N)c1ccc(CS(=O)(=O)F)cc1	-11
C[N+]1(C)CCOC(O)(c2ccc(-c3ccc(C4(O)C[N+](C)(C)CCO4)cc3)cc2)C1 (stereo not drawn)	-2.23
C[N+]1(C)C2CCC1CC(OC(=O)c1c[nH]c3ccccc13)C2 (stereo not drawn)	2.78
NC(N)=Nc1ccc2[nH]c3c(c2c1)C[C@@]1(O)[C@H]2Cc4ccc(O)c5c4[C@@]1(CCN2CC1CC1)[C@H]3O5	2.87
Nc1ccc(CCN2CCN(c3cccc(C(F)(F)F)c3)CC2)cc1	-17.4
Cc1[nH]c2ccc(O)cc2c1CCN	-8.83
CC(=O)c1c(O)c(C)c(O)c(Cc2c(O)c3c(c(C(=O)/C=C/c4ccccc4)c2O)OC(C)(C)C=C3)c1O	-16.3
C=CCN1CC[C@]23c4c5ccc(O)c4O[C@H]2/C(=N/NC(=O)c2ccccc2)CC[C@@]3(O)[C@H]1C5	-7.12
C[C@@H]1O[C@H](C[N+](C)(C)C)CS1	1.46
CC(N)Cc1c[nH]c2ccc(OCc3cccs3)cc12 (stereo not drawn)	-1.54
NC(C(=O)O)c1cc(=O)[nH]o1 (stereo not drawn)	-1.02
CN(N=O)c1cc(O)ccc1O	-4.68
